# Compound activity: PubChem BioAssay, National Center for Advancing Translational Sciences (NCATS)
# TrxR1 substrate – qHTS Assay for Substrates of Mammalian Selenoprotein Thioredoxin Reductase 1 (TrxR1): qHTS; 390,000 tested, 0.01% active; AID 588456, 2011; purified TrxR1 substrate turnover, NADPH consumption readout; Potency, µM (titrated, usually from 114 µM), for the others: top-dose activity change, negative = substrate turnover; Thioredoxin reductase 1, cytoplasmic (Rattus norvegicus), O89049; also: nearly all actives have a fitted effect of over 50% in size
#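 Rat TrxR1, dispensed at 90 nM, was prereduced with 400 uM NADPH (final) for 5 min at ~22 deg C, then incubated with compound 15 min before 400 uM selenite. A first-read NADPH fluorescence drop versus no-compound background flagged substrates.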
# VDR inh – Inhibitors of the vitamin D receptor (VDR): qHTS; Potency, µM, inactives show max response, negative = inhibition, hits mostly inhibitors; 400,000 tested, 0.93% active; VDR-SRC2-3 peptide fluorescence polarization, 2 h; AID 504847, 2011
#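 Measured by FP: displacement of SRC2-3 coactivator peptide from VDR by library compounds, following a two-hour ambient incubation.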
# PLK1 PBD inh – qHTS for Inhibitors of PLK1-PDB (polo-like kinase 1 - polo-box domain): Primary Screen; 360,000 tested, 2.8% active; Potency, µM, inactives show max response, negative = inhibition, hits mostly inhibitors; Plk1 PBD binding of FITC phosphopeptide, fluorescence polarization; AID 720504, 2013; Serine/threonine-protein kinase PLK1 (Homo sapiens), P53350; also: series mostly up to about 57 µM; nearly all actives have a fitted effect of over 65% in size
# Target sequence (P53350 whole entry, looked up, the tested form may be a part): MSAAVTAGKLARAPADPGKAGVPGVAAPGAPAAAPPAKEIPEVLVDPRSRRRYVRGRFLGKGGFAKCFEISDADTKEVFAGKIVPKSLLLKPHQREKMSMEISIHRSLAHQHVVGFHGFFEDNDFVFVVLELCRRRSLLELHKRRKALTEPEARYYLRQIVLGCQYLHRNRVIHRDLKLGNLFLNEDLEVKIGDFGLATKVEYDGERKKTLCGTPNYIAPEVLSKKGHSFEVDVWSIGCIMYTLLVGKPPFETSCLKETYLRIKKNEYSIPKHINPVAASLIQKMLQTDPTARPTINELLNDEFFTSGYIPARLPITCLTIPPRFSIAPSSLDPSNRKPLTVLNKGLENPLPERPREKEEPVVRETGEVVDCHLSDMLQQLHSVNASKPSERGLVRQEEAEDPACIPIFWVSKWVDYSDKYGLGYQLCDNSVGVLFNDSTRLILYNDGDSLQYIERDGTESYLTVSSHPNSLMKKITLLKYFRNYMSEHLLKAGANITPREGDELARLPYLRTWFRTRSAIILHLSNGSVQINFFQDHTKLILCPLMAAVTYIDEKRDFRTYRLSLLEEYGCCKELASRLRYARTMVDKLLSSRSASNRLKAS
# Sfp inh – qHTS Assay for Inhibitors of Bacillus subtilis Sfp phosphopantetheinyl transferase (PPTase) | Biochemical Sfp PPTase activity, qHTS | 310,000 tested, 3.5% active | Potency, µM, without a hit: largest response in the series, negative = inhibition, hits mostly inhibitors;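 also: the enzyme is Sfp with the accession as filed and its product quenches rhodamine fluorescence; 0% = enzyme reaction without inhibitor and -100% = no enzyme wells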
#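 Step 1, compound plus 15 nM Sfp-PPTase, 15 min, room temperature. Step 2, add rhodamine-CoA (5 uM) and BHQ-2-YbbR (12.5 uM). Step 3, read 525/598 nm fluorescence at 0 and 30 min.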
# IDH1 R132H inh – qHTS for Inhibitors of mutant isocitrate dehydrogenase 1 (IDH1): qHTS. IDH1-R132H enzyme, NADPH consumption, diaphorase/resazurin fluorescence. 390,000 tested, 0.093% active. Potency, µM (series often up to 76.6 µM), inactives show at the top dose activity change, negative = inhibition, actives largely listed as inhibitors; also: nearly all actives have a fitted effect of over 65% in size
#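 IDH1-R132H (0.5 ug/mL dispensed) in pH 7.5 Tris buffer was preincubated 30 min with compound, then given a substrate mix of 0.016 mM NADPH and 2 mM alpha-KG for 80 min at room temperature; remaining NADPH was read by diaphorase/resazurin fluorescence.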
# TrxR1 inh – qHTS Assay for Inhibitors of Mammalian Selenoprotein Thioredoxin Reductase 1 (TrxR1): qHTS. Thioredoxin reductase 1, cytoplasmic (Rattus norvegicus), O89049. recombinant rTrxR1, NADPH fluorescence consumption, selenite substrate. Potency, µM (highest dose often 114 µM), for the others: at the highest dose activity change, negative = inhibition, usual class: inhibitors. 390,000 tested, 1% active. AID 588453, 2011; also: nearly all actives have a fitted effect of over 65% in size
#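 Rat TrxR1 (90 nM in the dispensed reagent) was pre-reduced with 400 uM NADPH for 5 min at room temperature, then incubated with compound for 15 min. After 400 uM selenite was added, NADPH fluorescence (Ex 340/Em 450 nm) was followed for 8 min.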
# * marks the source's active call; other numbers are inactive results; ? = inconclusive; / = no result shown; ! = not active in a repeat; [ ] = remark or other dose. Compounds with a hit are over-represented: about 5.2% of the library has one in this group of screens. Calls follow the shape of the dose curve; as a rule, active = well fitted curve in the direction sought with a large enough effect; inconclusive = small, poorly fitted or top-dose-only effect, or another doubt; inactive = no such curve, though single readings can be large; an effect the other way counts as inactive or inconclusive. Unless noted, % is scaled to controls: 0 for no effect and ±100 for the full control effect; potency is read from the fitted curve at half-maximal effect.
SMILES,TrxR1 substrate,VDR inh,PLK1 PBD inh,Sfp inh,IDH1 R132H inh,TrxR1 inh
Cc1ccc(S(=O)(=O)N2CCOCC(=O)NCCOCCNC(=O)COCC2)cc1,-1.4%,-3.6%,0.8%,1.0%,8.9%,-5.8%
CC1=C(C#N)C(c2ccc(O)cc2)C2=C(CC(C)(C)CC2=O)N1 (stereo not drawn),22.6%,0.9%,1.1%,12.1%,-0.9%,-10.7%
Cc1nc2cccnc2n1-c1cccc(C(=O)NCCc2ccc(S(N)(=O)=O)cc2)c1,3.2%,6.7%,/,/,7.9%,12.1%
CCn1c(Nc2ccccc2Cl)nc2ccccc21,5.7%[57.1 µM],-1.1%,26.7µM*,13.3%,3.8%,20.3%[57.1 µM]
O=C(O)CCSc1ncnc2sc(-c3ccccc3)cc12,8.1%,-12.2%,16.8µM*,-1.1%,0.0%,?
O=C1C=C[C@@H](O)[C@H]2[C@@H]3C(=O)N(Cc4ccccc4)C(=O)[C@@H]3CC[C@H]12,/,/,/,-7.7%,/,/
CCOC(=O)c1ccc(-n2c(CN3CCOCC3)nc3ccc([N+](=O)[O-])cc3c2=O)cc1,3.0%,-0.2%,-0.7%,-28.5%,6.3%,0.8%
Cc1ccc(C(=S)N2CCN(Cc3ccccc3)CC2)s1,7.9%[57.1 µM],?,2.99µM*,5.01µM*,-0.7%,11.9%[57.1 µM]
c1ccc(CNc2ccnc(-c3ccc4c(c3)OCO4)n2)cc1,/,-7.8%,/,-13.4%,/,/
COc1ccc(NC(=O)c2cc3ccccc3cc2O)cc1,-4.9%[57.1 µM],44.7µM*,29.9µM*,-25.9%,10.4%,-28.9%[57.1 µM]
CSc1nc(-c2ccco2)nn1C(=O)c1ccco1,2.9%,-2.7%,?,?,15.5%,?
CCOC(=O)c1cc2c(N)c(C(=O)c3cc(C#N)c(SC)nc3C)sc2nc1C,16.9%,-8.1%,-8.9%,39.8µM*,9.2%,-7.0%
CC(=O)Nc1sc(N/N=C\c2ccccc2Cl)nc1-c1cccs1,-8.9%,?,-5.7%,-14.7%,3.5%,-15.1%
COc1cc(C(=O)Nc2nnc(CC(C)(C)C)s2)cc(OC)c1OC,0.9%,8.1%,/,/,-10.1%,-3.5%
CCC(C)Nc1nc(N)c([N+](=O)[O-])c(Nc2ccccc2OC)n1 (stereo not drawn),4.9%[57.1 µM],6.9%,1.0%,-3.6%,-17.7%,15.4%[57.1 µM]
CCCc1cc(C(=O)Nc2ccc(OC)cc2[N+](=O)[O-])cs1,-3.4%,-12.3%,9.1%,0.2%,-6.5%,22.1%
CC(=O)Oc1cc(-c2coc3cc(OC(C)=O)c(OC(C)=O)c(OC(C)=O)c3c2=O)cc(OC(C)=O)c1OC(C)=O,/,17.8µM*,/,-90.8%,/,/
C/C(N)=C(/C#N)C(=O)CSc1nc2ccccc2c(=O)n1Cc1ccc(F)cc1,-4.5%,-11.0%,-11.4%,70.8µM*,-4.1%,-0.3%
COc1ccccc1NC(=S)NCc1ccco1,-9.3%,3.7%,-14.9%,56.2µM*,7.8%,-39.1%
CC(C)(C)OC(=O)N/N=C\c1ccc(OC(=O)c2ccco2)cc1,-3.7%,-2.5%,23.8µM*,11.6%,0.0%,13.2%[57.1 µM]
Cc1ccc(C(=O)CNc2cccc([N+](=O)[O-])c2)cc1,7.1%[57.1 µM],-11.3%,-14.0%,5.4%,-3.3%,6.9%
CN(C)c1ccc(/C=C/c2ccnc3ccc(F)cc23)cc1,-6.5%[57.1 µM],/,/,/,/,1.1%[57.1 µM]
Clc1ccc(-c2noc(CN(Cc3ccccn3)CC3CCCO3)n2)cc1 (stereo not drawn),-8.5%[57.1 µM],22.5%,-4.1%,?,6.8%,25.0%[57.1 µM]
CN(C)c1ccc(/C=N/Nc2ccc(-n3ccnc3)nn2)cc1,0.9%[57.1 µM],-12.8%,-14.5%,44.7µM*,4.9%,2.2%[57.1 µM]
CCOC(=O)c1[nH]c2c(c1C)C(=O)CC(c1ccco1)C2 (stereo not drawn),-8.3%[57.1 µM],-5.1%,-24.9%,25.1µM*,14.5%,-12.4%[57.1 µM]
SMILES,TrxR1 substrate,VDR inh,PLK1 PBD inh,Sfp inh,IDH1 R132H inh,TrxR1 inh
CC(=O)N1CCC(N(CCN2CCOCC2)C(=S)Nc2ccc(C)cc2)CC1,6.2%,9.8%,-21.6%,50.1µM*,4.5%,2.7%
O=C(N/N=C/C=C/c1ccco1)c1ccccc1Cl,-19.5%,?,-13.6%,39.8µM*,-4.9%,56.2µM*
Cc1cccc(NC(=O)Cn2cc(C(=O)C3CCCCC3)c3ccccc32)c1C,-0.4%,-13.7%,/,/,-19.0%,12.4%
CCc1ccccc1NC(=O)c1ccc2c(O)c(S(=O)(=O)c3ccc(OC)cc3)c(=O)[nH]c2c1,-8.1%,?,3.36µM*,23.5%,-4.3%,8.1%
COc1ccc(C(=O)Nc2cc(OC)c(NC(=O)Nc3ccccc3)cc2OC)cc1,/,/,-3.6%,/,9.9%,/
CO[C@H]1C([C@@]2(C)O[C@@H]2CC=C(C)C)[C@]2(CC[C@H]1OC(=O)/C=C/C=C/C=C/C=C/C(=O)O)CO2 (stereo partly drawn),/,35.5µM*,/,39.8µM*,/,/
CCCCCCCCCCCCCC/C(C(=O)O)=C(\C)C(=O)O,/,-1.3%,/,-14.8%,/,/
CC1(C)N=C(N)N=C(N)N1c1ccc(Oc2ccc(Cl)cc2)c(Cl)c1,-4.0%,7.7%,-7.3%,1.0%,0.0%,-0.7%
O=C(NC(=S)Nc1ccc2ncccc2c1)c1ccccc1,-3.6%,-3.6%,-0.5%,50.1µM*,9.2%,?
C/C(CCc1ccc2c(c1)OCO2)=N\NC(=O)c1ccc(C)cc1C,-4.3%,-11.2%,-6.2%,12.3%,-3.9%,0.5%[57.1 µM]
Cc1ccc2c(c1)N(CCCC(=O)Nc1cccc(C(F)(F)F)c1)C(=O)CO2,-10.7%,?,26.7µM*,15.2%,5.8%,-4.6%
Cc1ccc(S(=O)(=O)NCc2ccncc2)c(C)c1C,3.0%,-1.9%,-7.8%,44.7µM*,-6.0%,28.8%
Cc1cc(C(F)(F)F)nc(SCc2ccc(C(=O)O)o2)n1,7.3%[57.1 µM],-17.3%,-26.0%,35.5µM*,4.6%,?
COc1ccccc1N1CCN(C(c2ccc(N(C)C)cc2)c2nnnn2CCc2ccccc2)CC1 (stereo not drawn),-4.6%,18.6%,7.1%,-11.0%,2.9%,3.16µM*
OC(CNCCc1ccc(Cl)cc1)COc1ccc2ccccc2c1 (stereo not drawn),4.0%[57.1 µM],1.1%,2.6%,31.6µM*,1.4%,11.5%[57.1 µM]
COc1ccc(OC)c(C2=NOC(C(=O)NCc3ccco3)C2)c1 (stereo not drawn),3.6%,-4.9%,-6.6%,-8.3%,3.7%,28.2µM*
